Test results published in PubChem BioAssay (NCATS).
“And” between values parts separate entries of the source, which are not always exact repeats. Equal values may be shown once. Records with an inconclusive call do not appear. The source made the active and inactive calls. Calls come from the whole dose curve; as a rule, active = well fitted curve in the direction sought with a large enough effect; inconclusive = small, poorly fitted or top-dose-only effect, or another doubt; inactive = no such curve, though single readings can be large; an effect the other way counts as inactive or inconclusive.

Key:
[1] = target: Cellular tumor antigen p53 (Homo sapiens) (UniProt P04637); experiment: Primary qHTS for small molecule compounds that upregulate eGFP-tagged delta133p53alpha (in N-terminal) cells. (AID 2060322); conditions: NCI-H358 eGFP-delta133p53alpha fluorescence, 24 h; activation: hits give high values; note: nearly all actives have a fitted effect of over 75% in size; note: potency is the fitted concentration of half-maximal effect;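 for activation: cells pre-induced with doxycycline then dosed without doxycycline; 0% = DMSO vehicle and 100% = reference activator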
Cellular tumor antigen p53 (Homo sapiens), sequence (P04637 whole entry, looked up): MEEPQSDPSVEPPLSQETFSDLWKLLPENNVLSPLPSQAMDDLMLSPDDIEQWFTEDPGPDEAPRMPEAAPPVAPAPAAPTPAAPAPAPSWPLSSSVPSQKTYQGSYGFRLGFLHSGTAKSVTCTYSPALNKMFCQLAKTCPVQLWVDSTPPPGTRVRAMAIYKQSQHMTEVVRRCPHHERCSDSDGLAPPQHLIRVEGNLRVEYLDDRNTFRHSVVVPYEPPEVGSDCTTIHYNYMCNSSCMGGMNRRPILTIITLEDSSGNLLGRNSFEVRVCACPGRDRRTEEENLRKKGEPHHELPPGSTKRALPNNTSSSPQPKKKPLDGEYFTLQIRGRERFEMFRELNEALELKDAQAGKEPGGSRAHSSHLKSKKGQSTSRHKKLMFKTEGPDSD
Outline: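 NCI-H358 cells pre-induced 24 h with 10 ng/ml doxycycline for eGFP-delta133p53alpha, plated dox-free and exposed 24 h at 37C to titrated compounds. Fixed, Hoechst-stained; gated GFP peak intensity by laser scanning cytometry, normalized to DMSO (0%) and 57.5 uM 5-azacytidine (100%).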

[2] = target: Aldehyde dehydrogenase, mitochondrial (Homo sapiens) (UniProt P05091); experiment: qHTS for Inhibitors of the Aldehyde Dehydrogenase Family (ALDH2) Primary screen (AID 2061308); conditions: ALDH2 enzyme inhibition qHTS, 1536-well; series mostly up to 56 µM;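 note: plate controls were vehicle for no effect and reference inhibitor for full effect; nearly all actives have a fitted effect of over 55% in size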
[3] = target: Retinaldehyde dehydrogenase 3 (Homo sapiens) (UniProt P47895); experiment: qHTS for Inhibitors of the Aldehyde Dehydrogenase Family (ALDH1A3) Primary screen (AID 2061315); conditions: ALDH inhibition qHTS; series mostly up to 56 µM;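 note: plate controls were DMSO vehicle for no effect and reference inhibitor for full effect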
[4] = BET inhibitor-based combinations targeting novel dependencies in MECOM-rearranged (r) AML: SET-2 cell line (AID 2202231); conditions: SET-2 AML cells viability, CellTiter-Glo luminescence, 48 h; viability: hits give low values, concentration not given here; note: nearly all actives have a fitted effect of over 35% in size; note: potency is the fitted concentration of half-maximal effect;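 for viability: plate controls were DMSO treated cells for no effect and wells without cells for full effect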
Outline: (§1)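 500 cells/well; 11-pt dose curve; 48 h, standard incubator; CellTiter-Glo luminescence after 15 min RT; DMSO/empty-well normalization; AUC plus Z-AUC (mean-centered within each line).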

[5] = BET inhibitor-based combinations targeting novel dependencies in MECOM-rearranged (r) AML: OCI-AML3 cell line (AID 2202232); conditions: CellTiter-Glo luminescence, 48 h; Potency: OCI-AML3 viability; series mostly up to 46 µM; note: nearly all actives have a fitted effect of over 35% in size; note: potency is the fitted concentration of half-maximal effect;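 for viability (% of control): plate controls were DMSO vehicle wells for no effect and wells without cells for full effect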
Outline: as §1

[6] = BET inhibitor-based combinations targeting novel dependencies in MECOM-rearranged (r) AML: MV-4-11 cell line (AID 2202233); conditions: MV-4-11 AML viability, CellTiter-Glo luminescence, 48 h; series mostly up to 46 µM; note: nearly all actives have a fitted effect of over 45% in size; note: potency is the fitted concentration of half-maximal effect
Outline: (§2)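 Cells were plated at 500 per well and exposed to each drug across an 11-point dose range for 48 hr at standard incubator conditions. Viability was read by CellTiter-Glo luminescence, and activity was expressed as AUC and per-cell-line Z-transformed AUC.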

[7] = BET inhibitor-based combinations targeting novel dependencies in MECOM-rearranged (r) AML: AML-191 cell line (AID 2202236; note: nearly all actives have a fitted effect of over 35% in size; note: potency is the fitted concentration of half-maximal effect;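 for viability (% of control): plate controls were vehicle wells for no effect and wells without cells for full effect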); conditions: AML-191 viability, CellTiter-Glo luminescence, 48 h; series mostly up to 46 µM
Outline: as §1

[8] = BET inhibitor-based combinations targeting novel dependencies in MECOM-rearranged (r) AML: AML-194 cell line (AID 2202237; note: nearly all actives have a fitted effect of over 40% in size; note: potency is the fitted concentration of half-maximal effect;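 for viability (% of control): plate controls were vehicle wells for no effect and wells without cells for full effect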); conditions: AML-194 (MECOM-r AML) viability, CellTiter-Glo, 48 h; series mostly up to 46 µM
Outline: as §1

[9] = BET inhibitor-based combinations targeting novel dependencies in MECOM-rearranged (r) AML: HNT-34 cell line (AID 2202234); conditions: HNT-34 AML viability, CellTiter-Glo luminescence, 48 h; series mostly up to 46 µM;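 note: plate controls were vehicle wells for no effect and cell-free wells for full effect; nearly all actives have a fitted effect of over 35% in size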
Outline: as §2

[10] = BET inhibitor-based combinations targeting novel dependencies in MECOM-rearranged (r) AML: UCSD-AML1 cell line (AID 2202235); conditions: UCSD-AML1 AML cells viability, CellTiter-Glo, 48 h; series mostly up to 46 µM; note: nearly all actives have a fitted effect of over 40% in size; note: potency is the fitted concentration of half-maximal effect;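 for viability (% of control): plate controls were DMSO vehicle wells for no effect and blank wells for full effect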
Outline: as §2

SMILES	activation [1]	Potency [2]	Potency [3]	viability [4]	Potency [5]	Potency [6]	Potency [7]	Potency [8]	Potency [1]	viability (% of control) [5]	viability (% of control) [9]	Potency [4]	Potency [10]	Potency [9]
CS(=O)(=O)c1ccc(C2=C(c3ccccc3)C(=O)OC2)cc1	-5.73% (inactive)	inactive	inactive	95.1% (inactive)	inactive	inactive	inactive	inactive	–	–	–	–	–	–
CC1(C)CCC(CN2CCN(c3ccc(C(=O)NS(=O)(=O)c4ccc(NCC5CCOCC5)c([N+](=O)[O-])c4)c(Oc4cnc5[nH]ccc5c4)c3)CC2)=C(c2ccc(Cl)cc2)C1	-10.9% (inactive)	inactive	inactive	114% (inactive)	3.72 µM (active)	0.118 µM (active)	18.6 µM (active)	4.68 µM (active)	–	–	–	–	–	–
CC1CCC(n2c3cnccc3c3cnc(Nc4ccc5c(n4)CCN(C(=O)CO)C5)nc32)CC1 (stereo not given)	–	inactive	inactive	105% (inactive)	–	0.152 µM (active)	–	1.21 µM (active)	23.9 µM (active)	86.5% [at 8.46 µM] (inactive)	92.3% [at 8.46 µM] (inactive)	–	–	–
NC(=O)c1ccccc1Nc1ccnc(Nc2cccc(O)c2)n1	–	inactive	inactive	–	18.6 µM (active)	0.662 µM (active)	5.25 µM (active)	–	30.1 µM (active)	–	–	5.9 µM (active)	1.66 µM (active)	–
O=C(Cc1ccc(-c2ccc(OCCN3CCOCC3)cc2)cn1)NCc1ccccc1	20.5% (inactive)	inactive	inactive	–	0.105 µM (active)	0.118 µM (active)	0.0934 µM (active)	0.0934 µM (active)	–	–	–	0.166 µM (active)	0.118 µM (active)	–
O=C(c1cncc(Br)c1)N1CCC(N2CCCC2)CC1	-12.4% (inactive) and 0.333% (inactive)	inactive	inactive	113% (inactive)	inactive	–	inactive	inactive	–	–	–	–	inactive	inactive
